MEKK3 PB1 HTS: modulators of MEKK3-MEK5 PB1 binding, primary screen, biochemical, wildtype MEKK3, multiplex bead flow cytometry, Alexa488-MEK5; Mitogen-activated protein kinase kinase kinase 3 (Homo sapiens), Q99759; bead-based flow cytometry, Alexa488-MEK5 binding to MEKK3; actives lie on both sides; 0 = blocked by unlabeled MEK5, 100 = vehicle; binding response (% of control), % at 10 µM; 290,000 tested, 1.4% active; AID 1529, 2009;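 active means binding response more than 3 SD above or below the average of its plate-row segment, actives on both sides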;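 further: Alexa488 bead fluorescence after subtracting the streptavidin-only scavenger bead signal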
GRK2 aptamer HTS: compounds blocking aptamer binding on GRK2 – biochemical, human GRK2, bead flow cytometry, HTS, primary screen; Beta-adrenergic receptor kinase 1 (Homo sapiens), P25098; FAM-aptamer displacement from GRK2; AID 488847, 2010; inhibition of aptamer binding, % at 10 µM; 330,000 tested, 0.59% active;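 active means inhibition of aptamer binding above 40%, roughly 3 SD of noise, on plates passing a quality check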;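 further: median bead fluorescence of bound FAM aptamer so fluorescent compounds give negative values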
Target sequence (P25098 whole entry, looked up): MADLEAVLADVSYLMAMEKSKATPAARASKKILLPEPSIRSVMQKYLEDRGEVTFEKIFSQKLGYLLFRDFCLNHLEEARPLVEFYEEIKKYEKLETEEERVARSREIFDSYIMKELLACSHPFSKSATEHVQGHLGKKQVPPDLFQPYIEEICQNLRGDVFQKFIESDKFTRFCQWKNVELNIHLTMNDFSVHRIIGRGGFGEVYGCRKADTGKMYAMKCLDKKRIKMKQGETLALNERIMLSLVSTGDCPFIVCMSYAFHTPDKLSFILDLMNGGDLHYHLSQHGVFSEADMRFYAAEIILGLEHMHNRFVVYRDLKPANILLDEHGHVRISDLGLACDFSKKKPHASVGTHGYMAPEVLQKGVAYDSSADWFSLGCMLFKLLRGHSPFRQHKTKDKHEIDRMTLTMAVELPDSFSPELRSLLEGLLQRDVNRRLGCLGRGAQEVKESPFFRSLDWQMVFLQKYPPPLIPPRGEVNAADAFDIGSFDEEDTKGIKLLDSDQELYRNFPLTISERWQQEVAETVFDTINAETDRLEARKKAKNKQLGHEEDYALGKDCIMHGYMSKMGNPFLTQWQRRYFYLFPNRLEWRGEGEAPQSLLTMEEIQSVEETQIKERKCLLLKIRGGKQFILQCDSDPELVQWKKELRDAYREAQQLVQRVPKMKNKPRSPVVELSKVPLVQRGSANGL
MEKK2 WT-MEK5: modulators of MEK5 binding to wildtype MEKK2, primary screen, biochemical, multiplex bead flow cytometry, Alexa488-MEK5 | Mitogen-activated protein kinase kinase kinase 2 (Homo sapiens), Q9Y2U5 | Alexa488-MEK5 binding to MEKK2 WT; actives lie on both sides | binding response (% of control), % at 10 µM | 290,000 tested, 1.1% active | AID 1531, 2009; in the data active means binding response below about 67% or above about 130%
MEKK2 mut-MEK5: MEK5 binding signal on mutant MEKK2 PB1, primary screen, biochemical, multiplex bead flow cytometry, Alexa488-MEK5; Alexa488-MEK5 binding to MEKK2 mutant; percent response, % at 10 µM; 290,000 tested, 0.35% active; in the data active means percent response above about 24%, passing the limit was not always enough
GRK2 CP1: GRK2 aptamer-displacing inhibitors, retest, confirmation, biochemical, cherry pick 1, bead flow cytometry; shares compounds with GRK2 aptamer HTS; bead-bound GRK2, FAM-aptamer displacement; aptamer displacement, % at 10 µM; 2,000 tested, 4% active;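 active means aptamer displacement above 40%, near three times the noise of non-fluorescent compounds, on plates passing quality checks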;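 further: negative values mostly reflect intrinsic compound fluorescence rather than true enhancement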
Aptamer quench SP: quenches fluorescent RNA aptamer, GRK2 hit artifact; shares compounds with GRK2 aptamer HTS; Carboxyfluorescein RNA aptamer on beads, flow cytometry quenching; active compounds read low; fluorescence response (% of DMSO), % at 10 µM; 2,000 tested, under 10 active; AID 504580;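 active means compounds that quench the bead-bound fluorescent RNA probe, cutting fluorescence to under half of the solvent control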;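 further: counterscreen run without GRK2 so only probe quenching by compound is measured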
GRK2 confirm 2: GRK2 aptamer-displacing inhibitors, hit retest, confirmation, biochemical, cherry pick 2, bead flow cytometry; shares compounds with GRK2 aptamer HTS; bead-bound GRK2, FAM-aptamer displacement; 360 tested, under 10 active; inhibition of aptamer binding, % at 10 µM; AID 504782, 2011;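 active means inhibition of aptamer binding above 40%, about triple the noise seen with nonglowing compounds, on plates passing quality control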;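 further: negative values mostly come from compounds that fluoresce themselves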
FAM quench SP: aptamer fluorescence quenching in GRK2 counter-screen | fluorescence response vs DMSO, % at 10 µM | AID 588494 | 360 tested, under 10 active | shares compounds with GRK2 aptamer HTS | carboxyfluorescein RNA aptamer beads, flow cytometry quenching; active compounds read low;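 active means response vs DMSO under 50%, meaning signal dropped by over half, treated as fluorescence quencher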;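 further: labelled aptamer on streptavidin beads without GRK2 as a quench counter-screen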
Hits are given with their value; 0 = inactive; - = no result given. Hits are enriched below; roughly 2.5% of the tested compounds scored in any of these assays.

SMILES	MEKK3 PB1 HTS	GRK2 aptamer HTS	MEKK2 WT-MEK5	MEKK2 mut-MEK5	GRK2 CP1	Aptamer quench SP	others
O=C(Nc1ccc(F)cc1)c1cc2cc(Cl)ccc2[nH]1	0	58.0	0	0	-	-	GRK2 confirm 2=0;FAM quench SP=0
COc1ccc(-c2cc(C(=O)NCc3ccc(Cl)cc3)no2)cc1OC	0	0	0	0	0	0
O=C(Cn1cc(C(F)(F)F)cc(Cl)c1=O)NCc1ccccc1	0	0	0	0	-	-
O=C(CCCNC(=O)c1ccc(Cl)cc1)Nc1ncccc1O	0	0	0	0	-	-
COc1cccc(NC(=O)CN(C)CC(=O)Nc2ccc3c(c2)OCO3)c1	-	0	-	-	-	-
COc1ccccc1N1CCN(C(=O)c2cccc(S(=O)(=O)N3c4ccccc4CC3C)c2)CC1 (stereo not given)	-	-	-	-	0	0
COc1cc2c(cc1OC)CN(c1ccc(C(N)=O)cc1[N+](=O)[O-])CC2	0	0	0	0	-	-
COc1ccc(Nc2ccc(C(F)(F)F)cc2[N+](=O)[O-])cn1	0	0	0	0	-	-
C=CCc1c(C)nc(-c2ccccc2)nc1N/N=C(\C)c1ccccc1	0	0	0	0	-	-
O=S(=O)(Oc1ccc(C(=S)N2CCOCC2)cc1)c1ccc(Cl)cc1	0	99.0	0	0	0	0
CCN(CC)CCN(CC)Cc1ccccc1Br	0	99	0	0	0	0
COc1ccc2oc(C(=O)NCc3cc(OC)c(OC)cc3OC)c(C)c2c1	0	0	0	0	-	-
Cc1ccccc1C(=O)Nc1cccc(-c2ccc(N3CCOCC3)nn2)c1	-	0	-	-	0	0
COc1ccc(N2CCN(Cc3nc4cc(Cl)ccc4c(=O)[nH]3)CC2)cc1	0	0	0	0	-	-	GRK2 confirm 2=0;FAM quench SP=0
Nc1c(C(=O)OCC(=O)Nc2cccc([N+](=O)[O-])c2)[nH]c(=O)[nH]c1=O	-	0	-	-	-	-
CC(OC(=O)c1cccc(S(=O)(=O)N2CCOCC2)c1)C(=O)NC1CCCCC1C (stereo not given)	-	0	-	-	-	-
Cc1nccn1CC(=O)c1ccc(O)c(O)c1	-	0	-	-	-	-
C[C@@H](NCCc1ccc(O)cc1)[C@@H](O)c1ccc(O)cc1	0	0	0	0	-	-
O=C(Cc1ccc(-n2cccc2)cc1)NC1CCCCC1	0	45.0	0	0	0	0
CC(=O)NC12CC3CC(C1)CC(C(=O)Nc1nc4c(C)cccc4s1)(C3)C2	0	0	0	0	-	-
CCC(C)NC(=O)NC(=O)CSc1nnc(-c2ccccc2F)n1C1CC1 (stereo not given)	0	49	0	0	0	0
CN(C)C(=O)CCc1ccc2c3c([nH]c2c1)[C@]1(CCc2ccccc2)[C@@H](C(=O)N2CCCCC2)C[C@H](CC(=O)NCc2ccco2)C(=O)N1CC3	-	0	-	-	-	-
Cc1cccc(NC(=O)c2csnn2)n1	0	0	0	0	0	0
O=C(OCC(=O)N1CCN(C(=O)c2ccco2)CC1)c1ccccc1	0	78	0	0	0	0
Cc1cc(Cl)ccc1OCCCC(=O)N1CCN(C(=O)c2ccco2)CC1	0	78	0	0	0	0
COCCCN1C(=O)C(=O)/C(=C(/O)c2ccc(S(=O)(=O)N3CCCCC3)cc2)C1c1ccc(O)c(OC)c1 (stereo not given)	0	0	0	0	-	-

Compound activity from PubChem.
